Pf growth 48h – P. falciparum growth inhibition at 48 hours (one generation). P. falciparum luciferase growth in erythrocytes, 48 h. Potency, µM (highest dose often 28.7 µM), inactives show top-dose activity change, negative = inhibition, most hits filed as inhibitors. 310,000 tested, 5.9% active; further: potency means the concentration at half of the fitted maximal effect
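Read-out is firefly luciferase luminescence from an integrated reporter in P. falciparum, so falling signal marks reduced parasite growth. Infected erythrocytes were at 2% hematocrit and 0.1% parasitemia (final) in Albumax-supplemented RPMI 1640.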
HCMV antiviral – inhibitors of human cytomegalovirus; activity change, negative = inhibition, % at 57.5 µM; 410,000 tested, 4.5% active; HFF cells, HCMV-luciferase reporter, 72 h; active compounds read low; in the data active means activity change below about -60%; inconclusive means no clear call, values can overlap the other calls; inactive means above about -39%
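Steps: HFFs plated, 16 h 37C; compounds added; HCMV-luciferase added to MOI 1 PFU/cell; 72 h 37C; OneGlo reagent, 5 min room temperature; luminescence read, normalized to controls.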
Pf growth 96h – P. falciparum growth inhibition at 96 hour, primary screen for plastid delayed-death inhibitors | P. falciparum luciferase reporter growth, 96 h | 320,000 tested, 6.9% active | Potency, µM (titrated, usually from 28.7 µM), inactives show at the highest dose activity change, negative = inhibition, most hits filed as inhibitors | AID 504834; further: potency means the concentration at half of the fitted maximal effect
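Readout is luminescence from an integrated firefly luciferase in P. falciparum. Red cells, 2% hematocrit and 0.05% parasitemia final, were cultured with compound through two parasite generations (96 hours) at 37 C, 5% CO2.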
HCV inh – HCV inhibition; Potency, µM (series often up to 41.8 µM), inactives show at the highest dose activity change, negative = inhibition, actives largely listed as inhibitors; Huh7.5.1 HCVcc-Cre infection, luciferase reporter, 44 h; AID 651820; 340,000 tested, 3.4% active; further: potency means the concentration at half of the fitted maximal effect
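HCVcc-Cre virus at an moi near 0.5 was added right after compound to cells cultured 4 h from seeding (1,000 cells/well). Luciferase activity was determined 44 h later, 15 min after substrate addition at RT.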
Active calls of the source: *; ? = inconclusive; . = no result shown; + = active, no number; [ ] = dose if it differs, or a comment. This is a sample that favours compounds with a hit; in the whole collection about 13% have one here. Unless noted, the call rests on the fitted dose curve; in most records, active means well fitted inhibition curve with a large enough effect; inconclusive means small, poorly fitted or top-dose-only effect, or another doubt; inactive means no such curve, though single readings can be large or run the other way. On the % scale 0 is the no-effect control and ±100 the full control effect.

SMILES	Pf growth 48h	HCMV antiviral	Pf growth 96h	HCV inh
COc1ccc(NC(=O)Cn2c(SCc3cccc(Cl)c3)nc3ccncc32)c(OC)c1OC	.	-1	.	.
COc1cc(/C=C/C(=O)Nc2ccc3[nH]c(=O)[nH]c3c2)cc(OC)c1OC	10µM*	8	-10%	-23%
C[C@]12c3[nH]c4cc(-c5ccco5)ccc4c3CCN1C(=O)[C@@H](CC(=O)NCC13CC4CC(CC(C4)C1)C3)C[C@@H]2C(=O)N1CCOCC1	.	-29	.	25µM*
O=C(NC1CCCC1)c1ccc(CN2CCOCC2)cc1	50%	59	.	12%
Cc1ccc(NC(=O)CSC(C)c2nc3ccccc3c(=O)[nH]2)cc1 (centres undefined)	8%	-14	15µM*	-27%
CC1(c2ccccc2)ON(c2ccccc2C(F)(F)F)C1=O (centres undefined)	4.1µM*	.	?	1%
COc1ccc(S(N)(=O)=O)cc1C(=O)OCCCC(=O)c1ccccc1	?	-6	15µM*	1%
Cc1c(C(=O)N2CCCCCC2)c(S(=O)(=O)Nc2cccc(C#N)c2)c(C)n1C	.	-8	.	.
CS(=O)(=O)NC1c2cccc3cccc(c23)C1N1CCOCC1 (centres undefined)	6%	-34	-1%	1%
COc1ccc([C@H]2Cc3cc(O)cc(O)c3C(=O)O2)cc1O	.	-102*	.	13%
CCN(CC)C(=O)c1ccc(NC(=O)CCn2nc(-c3ccc(C)cc3)c3ccccc3c2=O)cc1	.	-65*	.	.
C(=C/c1ccnc2nc(SC/C=C/c3ccccc3)nn12)/c1ccccc1	?	-22	15µM*	-21%
COc1ccc(-c2c3c(=O)n(C)c(=O)n(C)c3c3n2-c2ccccc2NC3c2ccco2)cc1 (centres undefined)	.	14	.	.
Cc1ccc(-c2nnc3c4ccccc4c(C)nn23)cc1NC(=O)c1ccccc1	.	38	.	.
COC(=O)C1=C(C)N(c2ccc(Cl)cc2)/C(=C/c2ccc(O)cc2)C1=O	-20%	-20	11%	?
C/C(=N\NC(=O)c1nnn(-c2nonc2N)c1-c1ccccc1)c1ccccc1O	-67%	-89*	?	6.3µM*
CCOC(=O)CSC1=NC(=O)/C(=C\c2ccc(Cl)cc2)S1	32%	-94*	-1%	?
CC(=O)c1ccc(Nc2nc(-c3ccccc3)nc3ccccc23)cc1	.	13	.	?
Cc1cccc2cc(COC(=O)c3cccs3)c(=O)[nH]c12	22%	-65*	1%	-4%
COc1ccc(N2CCN(C(=O)c3cnn(-c4ccc(F)cc4)c3-n3cccc3)CC2)cc1	.	-5	.	.
O=C1NC(=O)[C@@]2(CCOc3ccc(F)cc32)N1	-10%	.	7%	.
CCCCOc1ccc(CNC(=O)C2COc3ccc(OC)cc3C2)cc1 (centres undefined)	.	11	.	.
O=C1c2cccc3c([N+](=O)[O-])ccc(c23)C(=O)N1Cc1cccnc1	?	-73*	5%	?
CC1CCCCN1C(=O)CSc1nc2ccccc2n1CC(=O)N1CCc2ccccc21 (centres undefined)	?	15	42%	-16%
Cc1cc2nc(-c3ccc(OCc4ccccc4F)cc3)cc(C(F)(F)F)n2n1	.	-10	.	.
SMILES	Pf growth 48h	HCMV antiviral	Pf growth 96h	HCV inh
O=C(Nc1ccc(Cl)cc1Cl)c1cccc(N2C(=O)C=CC2=O)c1	4%	-73*	49%	-8%
C/C(=N/Nc1ccc([N+](=O)[O-])cc1)c1ccc(C)cc1C	48%	-63*	-10%	?
Cc1ccc(N2C(=O)c3cccc4c([N+](=O)[O-])ccc(c34)C2=O)c2cccnc12	19%	?	?	14%
O=C(Cn1c(=O)nc(-c2ccccc2F)c2cc(Cl)ccc21)Nc1ccccc1C(F)(F)F	.	17	.	.
O=C(CSC1=Nc2ccccc2C2CC=NN12)NCc1ccco1 (centres undefined)	.	-3	.	?
CC(C)c1nc(SCC(=O)N2CCCC2)c2ccccc2n1	-21%	-78*	13%	?
CCc1nn2c(=O)cc(COC(=O)C(CC)c3ccccc3)nc2s1 (centres undefined)	.	-14	.	.
CCOC(=O)c1sc2cccc(F)c2c1S(=O)(=O)NCc1ccccc1Cl	.	9	.	.
CSc1nc(NCC(C)O)c2c3c(sc2n1)CN(C)CC3 (centres undefined)	?	-12	6.6µM*	-14%
CC1C/C(=N\NC(=S)NCc2ccccc2)CC(C)(C)C1 (centres undefined)	.	19	4.1µM*	-23%
O=C(CN1C(=O)COc2ccc(Cl)cc21)Nc1cccc(C(=O)O)c1	.	6	.	.
Cc1ccccc1OCC(O)CN1CCN(CC(O)COc2ccccc2C)CC1 (centres undefined)	?	-15	1.5µM*	?
COc1cccc(CN2CCNC(=O)C2CC(=O)NCCn2ccc3ccccc32)c1OC (centres undefined)	12µM*	18	?	-20%
CCOC(=O)c1cc2c(=O)n3ccccc3nc2n(C)c1=NC(=O)c1c(-c2ccccc2Cl)noc1C	.	-1	.	.
CCc1ccc2c(c1)-c1ccccc1S(=O)(=O)N2CC(=O)N1CCCCC1	.	55	.	.
Cn1c(N)c(C(=O)COC(=O)Cc2ccsc2)c(=O)n(C)c1=O	20%	-10	10µM*	6%
CCN(CC)c1ccc(NC2=C(Cl)C(=O)c3ccccc3C2=O)cc1	40%	.	2.9µM*	?
COc1ccccc1Cn1c(SCC(=O)C(C)(C)C)nc2cc(C(=O)N3CCC4(CC3)OCCO4)ccc2c1=O	5.9µM*	.	?	.
CCOc1c(Cl)cc(C(=O)NCCN2CCCCC2)cc1Cl	?	9	54%	10µM*
COc1ccc(OC)c(NC(=O)Cn2c(-c3ccc(Cl)cc3)noc2=O)c1	4.1µM*	26	173%	-22%
O=C(Nc1ccc(Cl)cc1)c1csc(COCCO)n1	.	4	.	.
O=S(=O)(NC1c2cccc3cccc(c23)C1N1CCN(CCO)CC1)c1ccccc1 (centres undefined)	15µM*	?	-24%	?
O=C(Nc1ccccc1)N1CCN(C(=O)c2nsc3ccccc23)CC1	.	+	.	.
COc1ccc(CC(=O)Nc2cccc(C(C)=O)c2)cc1S(=O)(=O)N1CCOCC1	-13%	46	-19%	-5%
CCCCNC(=S)N/N=C/c1ccc(C)s1	.	-10	1.7µM*	-19%
SMILES	Pf growth 48h	HCMV antiviral	Pf growth 96h	HCV inh
COc1ccccc1CC(=O)Nc1ccc(-c2nnc(-c3ccco3)o2)cc1	8.3µM*	29	135%	?
CCc1ccccc1NC(=O)c1ncoc1-c1ccco1	.	11	.	.
COc1ccc(-c2cc(C(=O)O)c3ccccc3n2)c(OC)c1	-1%	0	4%	1%
COc1ccc(NC(=S)Nc2cccc(S(=O)(=O)N3CCCCC3)c2)cc1	-7%	-64*	10%	8%
COc1ccc(C2=NN(C(=O)COC(=O)c3ccc(NC(=O)CC#N)cc3)C(c3ccco3)C2)cc1 (centres undefined)	12µM*	9	?	11%
NC(=S)N/N=C/c1cccc(O)c1O	?	-100*	-11%	?
